Results: PubChem BioAssay AID2685 (National Center for Advancing Translational Sciences (NCATS), 2010)
In all, about 320,000 compounds went through this assay and about 2,100 (0.66%) were called active. Inconclusive results (about 53%) are left out. Calls follow the shape of the dose curve; as a rule, active = well fitted inhibition curve with a large enough effect in the signal ratio, with a control signal flat (not every such curve was filed as active); inconclusive = small, poorly fitted or top-dose-only effect, or effect the other way, or a change in a side signal; inactive = flat fitted curve, though single readings scatter; the % refers to the signal ratio. Many of the other results were omitted from the sample, so actives are more common in it than they were.

Test: qHTS Assay for Lipid Storage Modulators in Drosophila S3 Cells;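 as to cell number change: cells counted by Cell Tracker Red CMTPX staining in the red channel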
Conditions: BODIPY lipid droplet fluorescence, 18-24 h, cells fed with added oleic acid; cell number change: measured here: cell count max response; series mostly up to 46.1 µM
Summary of the method: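 Drosophila S3 cells got compounds at several concentrations plus oleic acid (400 uM solution). Laser-scanning cytometry with 488 nm excitation read lipid droplets at 500-530 nm and cells at 575-640 nm. Percent activity was relative to 20 uM Triacsin C.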
Potency is read from the fitted curve at half-maximal effect.

Compound	Potency	cell number change [%]
CCOc1ccc(N2CC(C(=O)NCc3nnnn3-c3ccc(C)c(C)c3)CC2=O)cc1 (stereo not drawn)	inactive	12.6
COc1ccc(-c2csc3ncnc(N4CCN(c5ccc(OC)cc5)CC4)c23)cc1	inactive	11.5
CCN(c1ccccc1)S(=O)(=O)c1cc(NC(=O)COC(=O)C2CC2)ccc1Cl	inactive	6.19
O=C(O)CSc1nnc(-c2ccccc2O)n1Cc1ccccc1	25.9 µM (active)	0.192
CC(C)(C)NC(=O)NC(=O)COC(=O)Cn1cnc2ccccc2c1=O	inactive	-17.2
O=C(Nc1nc2ccc(F)cc2s1)c1ccc(N2CCCC2=O)cc1	inactive	-14.4
O=C(CSc1ccccc1)Nc1cccc(S(=O)(=O)N2CCOCC2)c1	inactive	-14.2
COc1ccc(NC(=O)C2CCCN(S(=O)(=O)c3cccnc3)C2)c(OC)c1 (stereo not drawn)	inactive	12.4
COC(C(=O)Nc1ccnn1C1CCN(Cc2ccccn2)CC1)c1ccccc1 (stereo not drawn)	inactive	-9.38
COC(=O)c1cn(CC(=O)Nc2ccccc2C)c2ccccc12	inactive	8.8
COc1ccc2[nH]c3c(=O)n(CCCC(=O)NC4CCC(C)CC4)c(=S)[nH]c3c2c1 (stereo not drawn)	2.31 µM (active)	6.49
O=C(CCN1CCCCCC1)Nc1cccc(F)c1	25.9 µM (active)	-13.4
CCCCNC(=O)C1CCCN1C(=O)NC1CCCCC1 (stereo not drawn)	inactive	9.73
O=C(c1ccc(Cl)cc1)N1CCN(c2ccc(F)cc2)CC1	inactive	-2.3
Cc1ccc(-c2csc3ncnc(N4CCN(c5ccccc5O)CC4)c23)cc1	inactive	7.78
COc1ccc(CC(=O)Nc2cccc(S(=O)(=O)N3CCCCC3)c2)cc1	inactive	-18.3
O=C(CCSc1ccccc1)Nc1ccccc1Br	inactive	3.05
COc1ccc2oc(C(=O)OC(C)C(=O)N3CCC(C)CC3)c(C)c2c1 (stereo not drawn)	inactive	-13.1
CC(=O)N1CCN(S(=O)(=O)c2cccc(C(=O)OCN3C(=O)c4ccccc4C3=O)c2)CC1	inactive	22.4
CC(C)N(C)Cc1nnnn1CC(=O)NCc1cc(F)cc(C(F)(F)F)c1	inactive	-9.03

Compound	Potency	cell number change [%]
CN1CCS/C1=C/C=C1\SC(=S)N(CC(=O)O)C1=O	inactive	-4.93
CC[n+]1c(C)sc2cc(C)ccc21	inactive	-15.5
Nc1nc(-c2ccccc2)c(-c2ccccc2)n1N	inactive	
CCOc1ccccc1NCc1cc(=O)oc2cc(C)ccc12	inactive	-3.97
O=C(CN1CCCCCC1)N1c2ccccc2C=Cc2ccccc21	23.1 µM (active)	-1.69
CC1CCC2(CC1)NC(=O)N(CC(=O)Nc1ccc3c(c1)CCC3)C2=O (stereo not drawn)	inactive	-0.637
Cc1c(C)c2ccc(OCC(=O)Nc3ccccn3)c(C)c2oc1=O	inactive	15.9
CCc1cccc(NC(=O)c2sc3nc4n(c(=O)c3c2C)CCC4)c1	5.8 µM (active)	-22.1
CCc1c(C)nc(N)n2c(SCC(=O)NC3CCCCC3)nnc12	1.3 µM (active)	19.2
COc1ccc(C(=O)NCCOc2cccc(OC)c2)cc1	inactive	26.7
CCOC(=O)c1c(C)nc2c3ccccc3ccn12	inactive	-20.3
O=C(N/N=C/c1cccc(F)c1)c1csc2c1CCCC2	inactive	1.41
Clc1ccccc1-c1ncnc2ccc(Br)cc12	inactive	-18.5
S=C(NCCc1ccccc1)N1CCn2cccc2C1c1ccncc1 (stereo not drawn)	7.31 µM (active)	15.3
Cc1noc(C)c1COc1ccc(C(=O)NCCc2ccc(S(N)(=O)=O)cc2)cc1	inactive	9.63
CCN(CC)c1ccc(/C=N/n2c(C)cc(C)cc2=O)cc1	inactive	0.542
CCO[C@H]1OC(C(=O)N2CCN(Cc3ccccc3)CC2)=C[C@@H](C2CCCCC2)[C@@H]1CCCO	20.6 µM (active)	-29.1
CCN(C(=O)CCNC(=O)Cn1cnc2ccccc2c1=O)c1ccccc1F	inactive	-0.794
Cc1ccc(S(=O)(=O)CC(=O)Nc2ncc([N+](=O)[O-])s2)cc1	inactive	-14.4
Cc1cccc(NC(=S)NCC(c2cccnc2)N2CCOCC2)c1 (stereo not drawn)	inactive	16.1

Compound	Potency	cell number change [%]
COc1ccccc1/C=C/c1onc(C)c1S(=O)(=O)N1CCC(C(=O)NC2CCCCCC2)CC1	inactive	-0.659
COc1cc(/C=C/C(=O)N2C(=O)c3cccc(N)c3C2=O)cc(OC)c1OC	5.17 µM (active)	-14.5
CCOC(=O)N1CCN(C(=O)CSCC(=O)Nc2nc(-c3ccccc3)cs2)CC1	inactive	-8.7
Cc1cc(C)cc(C(=O)/C=C2\NC(=O)CS2)c1	inactive	
COc1cccc(NC(=O)COC(=O)CCn2c(C)csc2=O)c1	inactive	-50
NC(=O)C1(N2CCCCC2)CCN(C(=O)CSc2nc3ccccc3s2)CC1	inactive	-22.8
Cc1ccccc1CN1CCNC1=O	inactive	
Cc1oc(/C=N/NC(=O)CN(c2ccccc2Br)S(C)(=O)=O)cc1Br	inactive	0.768
CS(=O)(=O)Cc1ccc(C(=O)N(CCc2ccccc2)Cc2ccccc2)cc1	inactive	-0.348
CCCCNC(=O)C1CCN(Cc2ccc(OCc3ccccc3)cc2)CC1	inactive	-13
COc1cc(OC)c(C(=O)OCC(=O)NCCC2=CCCCC2)cc1OC	inactive	-12.4
CCOC(=O)CSc1nc(=O)n2ccccc2n1	inactive	-9.97
CC(C)CC(NC(=O)c1ccccc1NC(=O)c1ccccc1)C(=O)O (stereo not drawn)	inactive	-8.71
O=c1c(Cc2ccc(Cl)cc2)c(O)ccn1Cc1cccs1	inactive	1.85
O=C1/C(=C/c2cccs2)Cc2ccccc21	inactive	20.5
COc1ccc(C(=O)N(CCc2ccccc2)Cc2cccs2)c(OC)c1	13 µM (active)	-11.1
CCCCc1cc(=O)oc2cc(OCC(=O)NC(Cc3c[nH]c4ccc(O)cc34)C(=O)O)ccc12 (stereo not drawn)	inactive	-11.2
CC(=O)NC(c1ccccc1)c1c(O)ccc2ccccc12 (stereo not drawn)	inactive	0.433
